{"source": "paper PMC4336329", "about": "(PLoS ONE, 2015)", "note": "About 14,000 (4.5%) of roughly 310,000 compounds showed an effect of 50% or more. Effects have a minus sign here. For the sample, strong results were picked, then their nearest neighbours and some compounds at random.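 Further: peak tail current of the secondary pulse compared with the same well before compound.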"}
{"target": "human ether-à-go-go-related gene (hERG) potassium channel (human, UniProt Q12809)", "sequence (Q12809 whole entry, looked up)": "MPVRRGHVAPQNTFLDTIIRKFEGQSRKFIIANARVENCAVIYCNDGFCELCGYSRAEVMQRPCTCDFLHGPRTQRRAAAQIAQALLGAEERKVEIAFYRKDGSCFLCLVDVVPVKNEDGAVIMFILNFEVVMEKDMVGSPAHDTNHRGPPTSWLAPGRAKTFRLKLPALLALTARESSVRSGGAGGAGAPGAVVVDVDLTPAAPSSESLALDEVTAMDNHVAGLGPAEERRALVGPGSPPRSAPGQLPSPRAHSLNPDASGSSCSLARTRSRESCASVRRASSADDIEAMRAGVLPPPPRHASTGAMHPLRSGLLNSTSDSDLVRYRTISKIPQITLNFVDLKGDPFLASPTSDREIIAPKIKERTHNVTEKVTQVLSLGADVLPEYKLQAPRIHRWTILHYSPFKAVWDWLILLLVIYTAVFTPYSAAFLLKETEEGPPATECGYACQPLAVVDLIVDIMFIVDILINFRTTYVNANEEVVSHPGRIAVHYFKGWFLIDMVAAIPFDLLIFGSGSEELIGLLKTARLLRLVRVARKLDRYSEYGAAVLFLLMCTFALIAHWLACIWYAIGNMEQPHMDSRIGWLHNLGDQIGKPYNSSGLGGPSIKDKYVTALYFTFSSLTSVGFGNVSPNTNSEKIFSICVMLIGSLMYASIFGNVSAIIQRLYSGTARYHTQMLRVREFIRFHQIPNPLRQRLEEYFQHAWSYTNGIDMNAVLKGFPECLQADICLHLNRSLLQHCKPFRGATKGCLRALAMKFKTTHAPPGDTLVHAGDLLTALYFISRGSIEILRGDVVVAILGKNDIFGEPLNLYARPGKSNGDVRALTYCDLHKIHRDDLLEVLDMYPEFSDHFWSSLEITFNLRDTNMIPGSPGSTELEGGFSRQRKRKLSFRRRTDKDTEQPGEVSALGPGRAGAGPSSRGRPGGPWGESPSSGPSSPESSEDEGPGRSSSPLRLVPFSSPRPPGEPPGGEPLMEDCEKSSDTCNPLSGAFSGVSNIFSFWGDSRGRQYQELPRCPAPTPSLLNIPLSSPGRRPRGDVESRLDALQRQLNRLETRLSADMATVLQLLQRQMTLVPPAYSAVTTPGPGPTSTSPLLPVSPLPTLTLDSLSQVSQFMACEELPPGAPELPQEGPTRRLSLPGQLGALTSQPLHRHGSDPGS", "assay": "primary screen, population patch clamp on CHO cells stably expressing hERG; higher = less effect of the substance", "units": {"hERG current change (%, negative = inhibition) at 10uM": "%"}}
{"smiles": "CC(C)(CN1CCN(Cc2ccccc2)CC1)NS(=O)(=O)c1ccccc1", "hERG current change (%, negative = inhibition) at 10uM": -39.6}
{"smiles": "Cn1ncn2c(=O)c3c(nc12)-c1ccccc1CC31CCCC1", "hERG current change (%, negative = inhibition) at 10uM": 1.56}
{"smiles": "CCOC(=O)Cn1c(-c2ccccc2)ccc(C#N)c1=O", "hERG current change (%, negative = inhibition) at 10uM": 8.28}
{"smiles": "COc1cccc(NC(=O)NCCc2ccc(Cl)cc2)c1", "hERG current change (%, negative = inhibition) at 10uM": 9.47}
{"smiles": "CCN(CC)S(=O)(=O)c1ccc(C(=O)OCC(=O)Nc2sc3c(c2C#N)CCCCC3)cc1", "hERG current change (%, negative = inhibition) at 10uM": 8.12}
{"smiles": "CC1=CC(C)(C)NC(=S)N1c1cc(C)cc(C)c1", "hERG current change (%, negative = inhibition) at 10uM": 10.5}
{"smiles": "CN1CCN(C(CNS(=O)(=O)c2ccc(Cl)cc2)c2cccnc2)CC1", "note": "(centres unmarked)", "hERG current change (%, negative = inhibition) at 10uM": -55.6}
{"smiles": "Cc1ccc(NC(=O)Cn2c(CCC(=O)O)ccc2-c2cccs2)cc1", "hERG current change (%, negative = inhibition) at 10uM": -2.61}
{"smiles": "CCOC(=O)c1ccc(NC(=S)N(CCN2CCCCCC2)Cc2ccco2)cc1", "hERG current change (%, negative = inhibition) at 10uM": -78.3}
{"smiles": "COc1ccc(N2C(=O)C3CCCN3C2c2ccccc2)cc1Cl", "note": "(centres unmarked)", "hERG current change (%, negative = inhibition) at 10uM": 7.28}
{"smiles": "O=C(NCC(=O)N(c1ccccc1)C(C(=O)NC1CCCCC1)c1ccncc1)c1ccco1", "note": "(centres unmarked)", "hERG current change (%, negative = inhibition) at 10uM": 5.92}
{"smiles": "COc1ccc(C(c2nnnn2Cc2ccc(F)cc2)N2CCN(c3ccc(OC)cc3)CC2)cc1", "note": "(centres unmarked)", "hERG current change (%, negative = inhibition) at 10uM": -7.57}
{"smiles": "CC(C)(C)c1ccc(C(=O)N2CCNC(=O)C2CC(=O)Nc2ccc(F)cc2)cc1", "note": "(centres unmarked)", "hERG current change (%, negative = inhibition) at 10uM": 13.9}
{"smiles": "CC1CCN(C2CC(=O)N(c3ccc(Br)cc3Br)C2=O)CC1", "note": "(centres unmarked)", "hERG current change (%, negative = inhibition) at 10uM": 2.17}
{"smiles": "CCN(CC(=O)NCc1cccs1)C(=O)c1ccc(-c2cccc(C(F)(F)F)c2)o1", "hERG current change (%, negative = inhibition) at 10uM": -82.3}
{"smiles": "CCOc1ccc(OCC)c(S(=O)(=O)N2CCCCC2C)c1", "note": "(centres unmarked)", "hERG current change (%, negative = inhibition) at 10uM": -52.2}
{"smiles": "COC(=O)c1c(N)n(Cc2ccc(OC)cc2)c2nc3ccccc3nc12", "hERG current change (%, negative = inhibition) at 10uM": -34.1}
{"smiles": "O=P1(NCCCn2cc[n+](Cc3nc4ccccc4[nH]3)c2)C=C(c2ccccc2)OC(c2ccccc2)=C1.[Cl-]", "hERG current change (%, negative = inhibition) at 10uM": -63}
{"smiles": "Cc1nn(-c2cccc(Cl)c2)c2nc(-c3ccncc3)cc(C(=O)N3CCOCC3)c12", "hERG current change (%, negative = inhibition) at 10uM": -62.3}
{"smiles": "CCOc1ccc(C2Oc3nc(SC)nnc3-c3ccccc3N2C(C)=O)cc1OC", "note": "(centres unmarked)", "hERG current change (%, negative = inhibition) at 10uM": 9.64}
{"smiles": "Cl.OC(CN1CCCCC1)CN(c1ccccc1)c1ccccc1", "note": "(centres unmarked)", "hERG current change (%, negative = inhibition) at 10uM": -63.2}
{"smiles": "O=C(O)CCc1nc2cccnc2n1Cc1ccccc1", "hERG current change (%, negative = inhibition) at 10uM": -24.6}
{"smiles": "COc1ccc(SC[C@H](Cc2ccccc2)N2CC[C@@H](O)CCC2=O)cc1", "hERG current change (%, negative = inhibition) at 10uM": -8.62}
{"smiles": "CN(C(=O)Cc1c(C(=O)O)n(C)c2ccccc12)c1ccc(F)cc1", "hERG current change (%, negative = inhibition) at 10uM": 19.8}
{"smiles": "Nc1nc(NC(=O)c2ccccc2)nn1-c1ccccc1", "hERG current change (%, negative = inhibition) at 10uM": -70.9}
{"smiles": "O=c1c2ccccc2nc(SCc2cc(F)cc3c2OCOC3)n1Cc1ccco1", "hERG current change (%, negative = inhibition) at 10uM": -2.26}
{"smiles": "CC1(c2cccc(Br)c2)NC(=O)N(CC(=O)Nc2ccc3c(c2)OCO3)C1=O", "note": "(centres unmarked)", "hERG current change (%, negative = inhibition) at 10uM": -12.5}
{"smiles": "COc1ccc(-c2c(C)oc3c(CN4CCCCC4C)c(O)ccc3c2=O)cc1", "note": "(centres unmarked)", "hERG current change (%, negative = inhibition) at 10uM": -16.6}
{"smiles": "CC(C)(C)c1cnnn1-c1ccc(NC(=O)c2ccc3c(c2)OCO3)cc1", "hERG current change (%, negative = inhibition) at 10uM": -17.4}
{"smiles": "COc1ccccc1Oc1ccc(S(=O)(=O)N2CCCC2)cc1", "hERG current change (%, negative = inhibition) at 10uM": -77.3}
{"smiles": "CC(Oc1ccc(Br)cc1)C(=O)NC1CCCCCC1", "note": "(centres unmarked)", "hERG current change (%, negative = inhibition) at 10uM": -12.4}
{"smiles": "Cc1ccc(S(=O)(=O)N2CCN(c3ccc([N+](=O)[O-])c4cccnc34)CC2)cc1", "hERG current change (%, negative = inhibition) at 10uM": -9.52}
{"smiles": "COc1ccc(S(=O)(=O)NCC(c2ccco2)N2CCOCC2)cc1", "note": "(centres unmarked)", "hERG current change (%, negative = inhibition) at 10uM": -19.1}
{"smiles": "COC(=O)c1ccc(OCC(O)CNC2CCCC2)cc1.Cl", "note": "(centres unmarked)", "hERG current change (%, negative = inhibition) at 10uM": 13.3}
{"smiles": "CCCCNC(=O)C1CCN(C/C(C)=C/c2ccccc2)CC1.O=C(O)C(=O)O", "hERG current change (%, negative = inhibition) at 10uM": -63}
{"smiles": "O=C(O)CSCC(=O)N1CCCN(c2nc3ccc(Cl)cc3s2)CC1", "hERG current change (%, negative = inhibition) at 10uM": 5.89}
{"smiles": "COc1ccc(S(=O)(=O)N2CCN(Cc3cccc(OC)c3)CC2)cc1", "hERG current change (%, negative = inhibition) at 10uM": -28.6}
{"smiles": "O=C(NCCN1CCOCC1)c1ccc(CS(=O)(=O)c2c(Cl)cccc2Cl)o1", "hERG current change (%, negative = inhibition) at 10uM": 0.302}
{"smiles": "OCCC1CN(Cc2cc3ccccc3o2)CCN1Cc1ccc(F)cc1", "note": "(centres unmarked)", "hERG current change (%, negative = inhibition) at 10uM": -11.8}
{"smiles": "Cc1nc2nc(C)c(CCC(=O)Nc3ccc4c(c3)OCO4)c(C)n2n1", "hERG current change (%, negative = inhibition) at 10uM": -18}
{"smiles": "O=C(Nc1ccccc1N1CCCC1)c1ccccc1F", "hERG current change (%, negative = inhibition) at 10uM": -3.26}
{"smiles": "CC[C@]12CCCN3CCc4c(n(c5ccccc45)C(=O)C1)[C@@H]32", "hERG current change (%, negative = inhibition) at 10uM": -75}
{"smiles": "COc1ccc(-c2nnn(Cc3nn[nH]n3)n2)cc1OC", "hERG current change (%, negative = inhibition) at 10uM": 3.25}
{"smiles": "COc1ccc(CCNc2cc(N3CCN(C(=O)c4ccc(C)cc4)CC3)ccc2[N+](=O)[O-])cc1OC", "hERG current change (%, negative = inhibition) at 10uM": 8.2}
